Laboratory results reported in PubChem BioAssay (NCI).
Compounds without any hit were thinned out: in the full panel of roughly 83,000, 20% have a hit.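 Treatment: one concentration, 48 hours, 96-well format. Scoring: percent growth, with anything below 10 considered active.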 Values without a mark were called inactive. Calls of active or inactive are those of the source.

Assays:
Assay in all cases: NCI-60 one-dose screen, 48 h (100 = growth as untreated, 0 = no growth, -100 = all killed)
[1] = test system: HCT-15 colon; settings: 10 µM unless noted
[2] = test system: HT29 colon; settings: 10 µM unless noted
[3] = test system: SNB-75 CNS; settings: 10 µM unless noted
[4] = test system: SNB-19 CNS; settings: 10 µM unless noted
[5] = test system: U251 CNS; settings: 10 µM unless noted
[6] = test system: PC-3 prostate; settings: 10 µM unless noted
[7] = test system: SK-MEL-5 melanoma; settings: 10 µM unless noted
[8] = test system: UACC-62 melanoma; settings: 10 µM unless noted
[9] = test system: LOX IMVI melanoma; settings: 10 µM unless noted
[10] = test system: SK-MEL-28 melanoma; settings: 10 µM unless noted
[11] = test system: SK-MEL-2 melanoma; settings: 10 µM unless noted
[12] = test system: EKVX NSCLC; settings: 10 µM unless noted
[13] = test system: SN12C renal; settings: 10 µM unless noted
[14] = test system: UO-31 renal; settings: 10 µM unless noted
[15] = test system: TK-10 renal; settings: 10 µM unless noted
[16] = test system: CAKI-1 renal; settings: 10 µM unless noted
[17] = test system: A498 renal; settings: 10 µM
[18] = test system: HL-60(TB) leukemia; settings: 10 µM unless noted
[19] = test system: CCRF-CEM leukemia; settings: 10 µM unless noted
[20] = test system: ACHN renal; settings: 10 µM unless noted

SMILES | growth [1] | growth [2] | growth [3] | growth [4] | growth [5] | growth [6] | growth [7] | growth [8] | growth [9] | growth [10] | growth [11] | growth [12] | growth [13] | growth [14] | growth [15] | growth [16] | growth [17] | growth [18] | growth [19] | growth [20]
COc1ccc(/C=C\c2cc(OC)c(OC)c(OC)c2)cc1OCC(=O)Nc1nc2ccc(C(F)(F)F)cc2s1 | 15.2% | 92.6% | -6.34% (active) | 33.7% | 18% | 31.5% | 16.8% | 32.1% | 9.35% (active) | 32.9% | -2.78% (active) | 77.3% | 45.8% | 21% | 8.6% (active) | 24.5% | 14.3% | 11.8% | 25.4% | –
C=C1[C@@H](C)[C@H]2[C@H](Cc3ccccc3)NC(=O)[C@]23[C@@H](O)/C=C/[C@@](C)(O)C(=O)[C@@H](C)C/C=C/[C@H]3[C@@H]1O | 66.1% | 25.3% | -8.47% (active) | 40.7% | 21.9% | 45.2% | 77.6% | 65.6% | 27.1% | 67.1% | 65.1% | 57.2% | 66.1% | 31.6% | 39.6% | 52.5% | – | – | 48% | –
Fc1ccc(C2=CCNCC2)cc1 | 109% | 109% | 84.1% | 109% | 96.9% | 101% | 91.9% | 86.4% | 90.1% | 107% | 109% | 86.2% | 73% | 84.7% | 86.5% | 79.5% | 87.8% | 109% | 118% | –
CN(C)C(=O)Oc1ccccc1 | 98.1% | 118% | 89.1% | 115% | 103% | 94.8% | 113% | 109% | 92.4% | 111% | 108% | 104% | 106% | 103% | 107% | – | – | 94.5% | 104% | 101%
[Au+].[N-]=C=O.c1ccc(CN2[CH-]N(Cc3ccccc3)C(c3ccccc3)=C2c2ccccc2)cc1 | 51.9% | 88.4% | 79.2% | 58.7% | 47.8% | 84.1% | 96.9% | 78% | 94.7% | 92.8% | 84.5% | 86.7% | 74% | 74.5% | 104% | – | 112% | – | 66.8% | 93.2%
CCOC(=O)CCN(C)C1=Nc2ccc(Cl)cc2C(c2ccccc2)=[N+]([O-])C1 | 105% | 82% | 99.5% | 99.3% | 100% | 91% | 100% | 93.4% | 99.8% | 121% | 93.5% | 102% | 98.5% | 78.6% | 91.4% | – | – | – | 99.6% | 110%
COP(=S)(N1CC1)N1CC1 | 109% | 103% | 103% | 112% | 108% | 91.9% | 104% | 109% | 104% | 114% | 103% | 106% | 112% | 84.3% | 110% | – | – | 106% | 105% | 103%
Oc1ccc2c3c1OC1[C@@H](O)CC[C@@]4(O)[C@@H](C2)N(CC2CCC2)CC[C@]314 (some centres not stated) | 99.2% | 98% | 97.9% | 109% | 96.8% | 94.1% | 92.5% | 108% | 97.3% | 106% | 118% | 99.7% | 103% | 83.2% | 106% | 94% | 94.7% | 102% | 97.5% | –
CCOP(=O)(Cc1ccc(C#N)cc1)OCC | 108% | 92.2% | 106% | 97.3% | 95.6% | 84.7% | 104% | 94.1% | 98.3% | 107% | 92.3% | 105% | 97% | 99.2% | 93.4% | – | 98% | – | 99.3% | 110%
O=C(Nc1ccc(Br)cc1)c1cc(Br)cc(Br)c1O | -14.6% (active) | 23.5% | -10.5% (active) | 11% | 6.11% (active) | 9.67% (active) | -71% (active) | -14.2% (active) | -7.5% (active) | 33.7% | -21.8% (active) | 10.7% | -2.01% (active) | 4.99% (active) | 14.6% | -6.11% (active) | 32.2% | 84.3% | 13.5% | –
Nc1c(F)cc(-c2nc3cc(F)ccc3[se]2)cc1F | 22% | 46.4% | 92.2% | 104% | 93.6% | 72.1% | 56.1% | 66.5% | 89.3% | 116% | 107% | 47.6% | 85.9% | 60.2% | 27.7% | – | 38.9% | – | 88.7% | 68.7%
O=[N+]([O-])c1cc(I)cc([N+](=O)[O-])c1 | 90.2% | 109% | 93.2% | 113% | 107% | 92.5% | 95.2% | 103% | 91.8% | 116% | 96.8% | 99.9% | 103% | 108% | 117% | – | 111% | 125% | 100% | 121%
COC(=O)C12CC(NC(=O)c3csc([C@@H](C[C@H](C(C)C)N(C)C(=O)[C@@H](NC(=O)[C@H]4CCCCN4C)C(C)C)OC(C)=O)n3)(C1)C2 | 5.8% (active) | 2.39% (active) | 47% | 29.1% | 20.7% | 23% | -38.8% (active) | 37.2% | 22.2% | 62.4% | 28.5% | 44% | 24.5% | 44.4% | 56.5% | – | -1.32% (active) | -38.9% (active) | 8.23% (active) | 22.9%
ClC1=C(Cl)C(Cl)(C2(Cl)C(Cl)=C(Cl)C(Cl)=C2Cl)C(Cl)=C1Cl | -41.9% (active) | -64.2% (active) | 62% | 10.5% | -11.3% (active) | -8.81% (active) | -21.8% (active) | -18.6% (active) | -85.5% (active) | -18.1% (active) | 16.9% | 5.58% (active) | -25.2% (active) | -89.6% (active) | -91.3% (active) | – | 67% | -36.3% (active) | -57.6% (active) | –
CCCCCN(CCCCC)CC(O)c1cc(Cl)ccc1OC (configuration not stated) | 31.3% | 11.8% | 84.8% | 56.7% | 38.3% | 24.5% | 37.7% | 62.3% | 14.5% | 51.7% | 32.8% | 52.4% | 52.7% | 25.2% | 73.1% | 28.7% | 37.4% | 55.4% | – | –
CC(=O)OC[C@]1(C)C=C2C(=O)[C@](C)(O)C3(CC3)C(C)=C2[C@H]1OC(=O)N(C)CCN(C)C(=O)OC(C)(C)C | 3.65% (active) | 0.176% (active) | -15.1% (active) | 8.79% (active) | 4.09% (active) | -21.4% (active) | -74.4% (active) | -52% (active) | -6.97% (active) | -4.04% (active) | -74.3% (active) | -7.18% (active) | 14.2% | -48.5% (active) | -8.19% (active) | – | – | -37% (active) | 19.9% | -8.88% (active)
